The record followed here is PubChem BioAssay AID2685 (National Center for Advancing Translational Sciences (NCATS), 2010).

The structures appear in SMILES notation. In all, about 320,000 compounds went through this assay and about 2,100 (0.66%) were called active. About 53% were inconclusive and are not listed. The sample holds actives, similar compounds and a random draw of the others, so the mix is not that of the screen. The call rests on the fitted dose curve; in most records, active means well fitted inhibition curve with a large enough effect in the signal ratio, with a control signal flat (not every such curve was filed as active); inconclusive means small, poorly fitted or top-dose-only effect, or effect the other way, or a change in a side signal; inactive means flat fitted curve, though single readings scatter; the % refers to the signal ratio.
Potency means the concentration at half of the fitted maximal effect.

This experiment in a line: qHTS Assay for Lipid Storage Modulators in Drosophila S3 Cells.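 On cell number change: cells counted by Cell Tracker Red CMTPX staining in the red channel.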 On lipid storage change, negative = inhibition: on the % scale 0 is the no-effect control and ±100 the full control effect. Particulars: BODIPY lipid droplet fluorescence, 18-24 h, cells fed with added oleic acid; cell number change: measured here: cell count max response; series mostly up to 46.1 µM; lipid storage change, negative = inhibition: at the top concentration. Summed up:
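Drosophila S3 cells got compounds at several concentrations plus oleic acid (400 uM solution). Laser-scanning cytometry with 488 nm excitation read lipid droplets at 500-530 nm and cells at 575-640 nm. Percent activity was relative to 20 uM Triacsin C.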
On the technique in general: qHTS replaces the single test concentration by a dilution series.
Regarding `CC(NC(=O)c1ccc(S(=O)(=O)Nc2ccccc2)cc1)c1ccc(S(N)(=O)=O)cc1` (stereo not drawn), the “lipid storage change, negative = inhibition” value is 11.1% (inactive) and the cell number change was determined as 2.41%.

Take `O=C(Nc1cccc(C(F)(F)F)c1)Oc1ccc(Cl)c2cccnc12`: the Potency is 8.2 µM (active) and the cell number change was -22.5%.

Turning to `CCCNS(=O)(=O)c1cccc(C(=O)OCc2cc(=O)oc3cc(OC)ccc23)c1`, the Potency was 0.326 µM (active) and the cell number change came out at 20.2%.

In the case of `Cc1ccc(S(=O)(=O)N2CCCCC2CCNC(=O)C(=O)NCc2ccccc2C)cc1` (stereo not drawn), the Potency is 9.2 µM (active).

In the case of `C/C(=N\NC(=O)NC1CCCCC1)c1ccc(Cl)s1`, the molecule was called inactive and the cell number change came out at -11.8%.

As to `Cc1ncsc1C(=O)Nc1cccc(C(F)(F)F)c1`, the “lipid storage change, negative = inhibition” value was 8.39% (inactive) and the cell number change is 22.3%.

On to `COc1ccc(-c2[nH]ncc2CN(C)C(C)c2cccs2)c(F)c1` (stereo not drawn), for which the “lipid storage change, negative = inhibition” value was 2.81% (inactive) and the cell number change amounted to 8.77%.

Take `CCn1c(O)c(C(C#N)=C2N=c3ccccc3=N2)c2ccccc21`: the “lipid storage change, negative = inhibition” value was -0.582% (inactive) and the cell number change was 24.7%.

`CCOC(=O)CS(=O)(=O)c1ccccc1`: the “lipid storage change, negative = inhibition” value is -0.796% (inactive) and the cell number change was 1.52%.

As to `CCc1cccc(NC(=O)CCCn2nc(CC)n3c(cc4occc43)c2=O)c1`, the Potency is 20.6 µM (active) and the cell number change was -27.3%.

Regarding `O=C1[C@H](O)[C@@H](O)C(=O)N1Cc1ccccc1`, the result was inactive and the cell number change was 24.4%.

Turning to `CO/N=C/CC(=O)Nc1ccc(F)cc1F`, the “lipid storage change, negative = inhibition” value is 1.73% (inactive) and the cell number change was found to be 16.8%.

On to `CCCCn1c(=O)[nH]c(=O)c2c1nc(-c1ccc(OC)c(Br)c1)n2CC(C)C`, for which the Potency is 0.326 µM (active) and the cell number change was 9.66%.

On to `CC(CN1CCCC(C(N)=O)C1)c1ccccc1` (stereo not drawn), for which the “lipid storage change, negative = inhibition” value is -19.6% (inactive) and the cell number change was -8.59%.

Turning to `O=C(CSc1ccc(-c2ccccn2)nn1)NCc1ccccc1`, the “lipid storage change, negative = inhibition” value was 0.589% (inactive) and the cell number change was determined as 3.17%.

As to `COc1cc2c(cc1OC)CN(c1nc(-c3cccnc3)nc3ccccc13)CC2`, the “lipid storage change, negative = inhibition” value is 13.7% (inactive) and the cell number change came to 13.3%.

With `N#Cc1c(NC(=O)c2ccc(Cn3cc(Br)cn3)o2)sc2c1CCCCC2`, the “lipid storage change, negative = inhibition” value was -16.2% (inactive) and the cell number change is 0.806%.

`CC(CNC(=O)CN1C(=O)c2cccnc2Oc2ccc(Cl)cc21)c1ccccc1` (stereo not drawn): the Potency was 20.6 µM (active) and the cell number change worked out at -20.3%.

Take `O=S(=O)(c1ccc(F)cc1)N1CCCN(Cc2c(F)cccc2F)CC1`: the result was inactive.

For `Cc1cc(NC(=O)COC(=O)c2ccccc2[N+](=O)[O-])no1`, the “lipid storage change, negative = inhibition” value was 11.3% (inactive) and the cell number change amounted to -0.913%.

Consider `CCCCn1c(=O)nc2n(-c3ccc(Cl)cc3)c3ccccc3cc-2c1=O`, for which the “lipid storage change, negative = inhibition” value is 16.3% (inactive).

With `O=C(CSc1nc2ccccc2nc1N1CCCC1)Nc1ccc(F)cc1`, the “lipid storage change, negative = inhibition” value is -16.8% (inactive) and the cell number change is 7.49%.

Regarding `COc1ccc(N2C(=S)N=C(Nc3cccc(C)c3)C23CCCCC3)cc1`, the “lipid storage change, negative = inhibition” value is 7.3% (inactive) and the cell number change was -6.29%.

Take `CN1CCN(C(=O)CCn2c(=O)c3cccn3c3cccnc32)CC1`: the “lipid storage change, negative = inhibition” value was -18.5% (inactive) and the cell number change was 17.7%.

Consider `O=C(Nc1ccccc1C(=O)O)c1ccc(Cl)c(S(=O)(=O)N2CCOCC2)c1`, for which the “lipid storage change, negative = inhibition” value is -15.9% (inactive) and the cell number change came out at -21%.

In the case of `O=C(Cn1nnc2ccccc21)C1CC1`, the “lipid storage change, negative = inhibition” value is 9.19% (inactive) and the cell number change is 7.3%.

In the case of `Cc1ccc2nc3c(cc(C(=O)NCC4CCCO4)n3C)c(=O)n2c1` (stereo not drawn), the call was inactive and the cell number change was 19.4%.

For the molecule `CC(=Nc1ccc(Br)cc1)c1sc2ccccc2c1O`, the call was inactive.

On to `COc1ccc(CCNS(=O)(=O)c2ccc(Cl)cc2)cc1OC`, for which the Potency was 1.64 µM (active) and the cell number change was -15.3%.

Regarding `N/C(=N\OC(=O)c1ccc([N+](=O)[O-])cc1)c1ccc(Br)cc1`, the result was inactive and the cell number change was 19%.

`CC(C)(C)C(=O)NCCN1CCN(C(=O)C(C)(C)C)CC1`: the call was inactive and the cell number change came out at 3.18%.

In the case of `COCCCn1c(=O)c2sccc2n2c(CCCC(=O)NCC3CCCO3)nnc12` (stereo not drawn), the Potency was 18.4 µM (active) and the cell number change worked out at 11.8%.

In the case of `Cc1ccc2c(c1)N(S(=O)(=O)c1ccc3c(c1)NC(=O)CC(=O)N3)CCO2`, the call was inactive and the cell number change was 15%.

For the molecule `CCOC(=O)Cc1nnc(NC(=O)CSc2ccc(C)cc2)s1`, the “lipid storage change, negative = inhibition” value is -0.984% (inactive) and the cell number change amounted to 10.4%.

For `COc1ccc(NC(=O)CSc2nc3ccccc3nc2N2CCCC2)cc1`, the “lipid storage change, negative = inhibition” value was -20.6% (inactive) and the cell number change was -11.5%.

Consider `NS(=O)(=O)c1ccc(CCNC(=O)c2ccc3c(c2)OCCO3)cc1`, for which the “lipid storage change, negative = inhibition” value was -3.84% (inactive) and the cell number change is 12.5%.

Turning to `COc1ccc(/C=C2/C(=N)N3C(=NC2=O)Sc2cc(S(C)(=O)=O)ccc23)cc1OC`, the “lipid storage change, negative = inhibition” value was -5.29% (inactive) and the cell number change came to 20.5%.

As to `CCCN(CC(=O)Nc1ccccc1OC)C(=O)CCC(=O)c1ccc(Cl)s1`, the result was inactive and the cell number change is -12.8%.

As for `CC(C)Sc1nnc([C@@H]2CCCN2C(=O)OC(C)(C)C)o1`, the Potency is 32.6 µM (active) and the cell number change is -3.74%.

On to `Cc1ccc(N2CCN(S(=O)(=O)N3CCCCCC3)CC2)cc1Cl`, for which the “lipid storage change, negative = inhibition” value is 2.16% (inactive) and the cell number change is 8.56%.

Take `NCCNC[C@@H]1COC2(CCCCCCCCCCC2)O1`: the molecule was classed as inactive and the cell number change amounted to 6.45%.

On to `Cc1ccc(C)c(S(=O)(=O)N2CCN(C(=O)c3cccn3C)CC2)c1`, for which the call was inactive and the cell number change was -13.9%.

In the case of `Cc1ccc(NC(=S)N2CCN(Cc3ccccc3)CC2)c(C)c1`, the “lipid storage change, negative = inhibition” value is 12.5% (inactive) and the cell number change was 7.65%.

With `Cc1cc(C)c(S(=O)(=O)NCCCn2ccnc2)cc1C`, the “lipid storage change, negative = inhibition” value is 10.5% (inactive) and the cell number change was 4.74%.

With `O=C1NC2(CCCCC2)Cc2ccccc21`, the molecule was classed as inactive and the cell number change came out at 2.36%.

In the case of `O=S(=O)(Nc1ccc(N2CCCCC2)cc1)c1ccccc1F`, the “lipid storage change, negative = inhibition” value is -8.36% (inactive) and the cell number change stood at -15.7%.
